Source: PubChem (National Center for Advancing Translational Sciences (NCATS))
DRD3 antagonist: qHTS of D3 Dopamine Receptor Antagonist: qHTS. D(3) dopamine receptor (Homo sapiens), P35462. D3R cells, DiscoveRx beta-arrestin luminescence, antagonist mode; stronger effect = lower value. max response, negative = inhibition, %. 360,000 tested, 2.5% active; in the data active = max response below about -50%; inconclusive = no clear call, values can overlap the other calls; note: % is set by controls: 0 for no effect and ±100 for the full control effect
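Cells expressing the human receptor were seeded at 1500 cells/well, incubated overnight at 37 degrees C in 5% CO2, then exposed to library compounds with dopamine controls for 90 minutes at 37 degrees C before luminescent detection.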
MBNL1 CUG block: qHTS Assay for Inhibitors of MBNL1-poly(CUG) RNA binding; TR-FRET MBNL1-His/biotin-(CUG)12 binding, 665/545 ratio; Muscleblind-like protein 1 (Homo sapiens), Q9NR56; AID 2675, 2010; Potency, µM (highest dose often 57.5 µM), inactives show at the top dose activity change, negative = inhibition, actives largely listed as inhibitors; 280,000 tested, 0.036% active; active = well fitted inhibition curve with a large enough effect in the signal ratio, with a control signal flat, not every such curve was filed as active; inconclusive = small, poorly fitted or top-dose-only effect, or effect the other way, or a change in a side signal; inactive = no such curve, though single readings can be large or run the other way; the % refers to the signal ratio; note: potency is the fitted concentration of half-maximal effect; % is set by controls: 0 for no effect and ±100 for the full control effect
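Compounds (final 92 nM to 58 uM) are added to His-tagged MBNL1 and biotin-(CUG)12, then terbium anti-His antibody and streptavidin-XL665 (5 nM final). After 60 min at room temperature, the 665/545 nm ratio is read.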
PTHR1 ag: qHTS for PTHR1 Agonists: Primary Screen; Parathyroid hormone/parathyroid hormone-related peptide receptor (Homo sapiens), Q03431; HEK293 GP2 PTHR1 cells, GloSensor cAMP luminescence, 1 h; Potency, µM (highest dose often 115 µM), inactives show at the top dose activation, usual class: activators; 410,000 tested, 0.075% active; note: potency is the fitted concentration of half-maximal effect; nearly all actives have a fitted effect of over 55% in size
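HEK-293-derived GP2 cells expressing PTHR1 and a GloSensor cAMP reporter, 3,000/well, plated overnight, given luciferin plus IBMX (each 0.5 mM as added) for 1 h at 37 °C, then compound for 1 h at 37 °C. Luminescence was read after 15 min at room temperature.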
DRD3 agonist: qHTS of D3 Dopamine Receptor Agonist: qHTS | D(3) dopamine receptor (Homo sapiens), P35462 | AID 652048, 2013 | D3R DiscoveRx beta-arrestin cells, luminescence, 90 min | max activation, % | 410,000 tested, 0.58% active; in the data active = max activation above about 30%; note: 0% is about no effect
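Agonist-mode cell screen: cells plated at 1500/well and incubated overnight at 37 °C, then exposed to library compounds for 90 min at 37 °C. Detection reagent was added for 30–60 min at room temperature, and luminescence was read.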
a7 integrin act: qHTS for Activators of Integrin-Mediated Alleviation for Muscular Dystrophy. alpha7betagal myoblasts, beta-gal FDG fluorescence, 48 h. Potency, µM (highest dose often 38.3 µM), inactives show at the top dose activation, hits mostly activators. 350,000 tested, 0.064% active;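 note: potency is the fitted concentration of half-maximal effect; 100% = response of the positive control SU9516; nearly all actives have a fitted effect of over 60% in size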
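Alpha7betagal+/- myoblasts (passage 13) were plated 16-24 hr, then exposed to compounds (1:260 dilution of DMSO stock) for 48 hours at 37C. After MPER lysis, β-galactosidase reporter activity was read as FDG fluorescence (ex 480/em 540) after 30 minutes.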
CBFb RUNX1 block: qHTS Assay for Compounds Blocking the Interaction Between CBF-beta and RUNX1 for the Treatment of Acute Myeloid Leukemia; 230,000 tested, under 10 active; Runt-related transcription factor 1 (Homo sapiens) + Core-binding factor subunit beta …; AlphaScreen CBFb-His/RUNX1-biotin binding, biochemical; Potency, µM (doses to about 59.8 µM), without a hit: at the highest dose activity, negative = inhibition, actives largely listed as inhibitors; note: % of control where 0% means no effect
Target sequence (Q01196 whole entry, looked up): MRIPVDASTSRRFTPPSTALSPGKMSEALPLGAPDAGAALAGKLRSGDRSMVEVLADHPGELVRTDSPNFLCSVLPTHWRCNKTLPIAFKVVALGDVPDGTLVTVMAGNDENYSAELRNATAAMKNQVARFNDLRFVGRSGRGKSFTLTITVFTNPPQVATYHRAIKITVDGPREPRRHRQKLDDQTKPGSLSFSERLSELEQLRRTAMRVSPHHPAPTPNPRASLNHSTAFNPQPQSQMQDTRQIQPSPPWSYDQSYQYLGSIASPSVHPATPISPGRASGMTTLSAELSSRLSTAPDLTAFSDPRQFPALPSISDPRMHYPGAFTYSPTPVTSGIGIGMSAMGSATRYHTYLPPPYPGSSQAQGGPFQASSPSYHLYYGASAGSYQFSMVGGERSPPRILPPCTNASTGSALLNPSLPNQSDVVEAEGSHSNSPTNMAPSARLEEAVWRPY
Target sequence (Q13951 whole entry, looked up): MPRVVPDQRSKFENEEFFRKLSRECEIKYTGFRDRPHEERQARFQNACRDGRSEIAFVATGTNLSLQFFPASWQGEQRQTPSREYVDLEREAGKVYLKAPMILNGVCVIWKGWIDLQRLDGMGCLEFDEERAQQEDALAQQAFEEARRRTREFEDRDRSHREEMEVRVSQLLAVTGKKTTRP
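AlphaScreen proximity signal reports loss of binding between His-tagged CBF-beta and biotin-labelled RUNX1, each at 30 nM. Proteins are pre-associated for 20 minutes, compounds added for 15 minutes, then beads for 90 minutes, all at ambient temperature.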
An asterisk follows results filed as active; [ ] = dose if it differs, or a comment. This is a sample that favours compounds with a hit; in the whole collection about 2.8% have one here. Unless noted, calls come from the whole dose curve; as a rule, active = well fitted curve in the direction sought with a large enough effect; inconclusive = small, poorly fitted or top-dose-only effect, or another doubt; inactive = no such curve, though single readings can be large; an effect the other way counts as inactive or inconclusive.

Results for O=C(O)c1cccc(N2C(=O)c3ccc4c5c(ccc(c35)C2=O)C(=O)N(c2cccc(C(=O)O)c2)C4=O)c1 ?
DRD3 antagonist: -106.9*; MBNL1 CUG block: inconclusive; PTHR1 ag: inactive; DRD3 agonist: -37.8; a7 integrin act: 0.5%; CBFb RUNX1 block: 8.9%

Results for COc1cc(OC)nc(Nc2nc(C(N)Cc3ccc(Cl)cc3)cs2)n1 (stereo not drawn) ?
DRD3 antagonist: -0.9; PTHR1 ag: -0.9%; DRD3 agonist: 1.7

What do the screens show for `Fc1ccc(-c2csc3ncnc(N4CCN(c5ccccc5)CC4)c23)cc1`?
DRD3 antagonist: 23.1; MBNL1 CUG block: 150.6%; PTHR1 ag: -10.2%; DRD3 agonist: 1.5; a7 integrin act: 12.6%

Results for COc1ccc(COCC(O)CN2CCCCC2)cc1OC (stereo not drawn) ?
DRD3 antagonist: 8.3; MBNL1 CUG block: -1.9%; PTHR1 ag: -12.0%; DRD3 agonist: 0.2; a7 integrin act: -4.5%

How did O=C(NC1CCN(Cc2ccccc2)CC1)c1ccccc1OCc1ccccc1 do in these assays?
DRD3 antagonist: -99.1*; MBNL1 CUG block: -8.7%; PTHR1 ag: -8.4%; DRD3 agonist: -22.8; a7 integrin act: 0.0%

What do the screens show for `C[C@@H](C[C@@H](O)[C@H](O)C(C)(C)O)[C@@H]1CC[C@]2(C)C3=CC[C@H]4C(C)(C)C(=O)CC[C@]4(C)[C@H]3CC[C@@]12C`?
DRD3 antagonist: 120.3; MBNL1 CUG block: 0.3%; PTHR1 ag: -40.3%; DRD3 agonist: 44.8*; a7 integrin act: 0.0%; CBFb RUNX1 block: 7.8%

What do the screens show for `Cc1cccc(-c2nc(S(=O)(=O)c3ccc(F)cc3)c(NCCCN3CCOCC3)o2)c1`?
DRD3 antagonist: -72.7*; MBNL1 CUG block: -3.3%; PTHR1 ag: -6.8%; DRD3 agonist: -11.8; a7 integrin act: 3.7%

Results for Clc1ncccc1-c1nc2ccccc2s1 ?
DRD3 antagonist: 11.1; MBNL1 CUG block: 12.1%; PTHR1 ag: -8.5%; DRD3 agonist: 5.9; a7 integrin act: -22.5%; CBFb RUNX1 block: 24.2%

How did Cc1nnc(SCC(=O)Nc2cccc(S(N)(=O)=O)c2)n1-c1ccccc1 do in these assays?
DRD3 antagonist: -1.9; MBNL1 CUG block: -2.8%; PTHR1 ag: inactive; DRD3 agonist: 0.4; a7 integrin act: -53.5%

How did O=C(CN(C(=O)c1csnn1)c1cccc(C(F)(F)F)c1)NC1CCCC1 do in these assays?
DRD3 antagonist: 7.0; MBNL1 CUG block: -7.9%; PTHR1 ag: -20.2%; DRD3 agonist: -4.2; a7 integrin act: 0.0%

Results for Cc1ccc2ccc3ccc(C)nc3c2n1 ?
DRD3 antagonist: 25.7; MBNL1 CUG block: 0.0%; PTHR1 ag: -23.9%; DRD3 agonist: -28.9

Results for O=C(Nc1ccccc1N1CCCCC1)C1CCN(C(=O)c2ccc(Cl)cc2)CC1 ?
DRD3 antagonist: -59.1*; PTHR1 ag: -22.6%; DRD3 agonist: -7.5; a7 integrin act: 17.0%

Results for COc1ccc(N2C(=NC(=O)C(C)Oc3ccccc3)SC3CS(=O)(=O)CC32)cc1 (stereo not drawn) ?
DRD3 antagonist: -12.9; MBNL1 CUG block: 0.8%; PTHR1 ag: inactive; DRD3 agonist: 0.3; a7 integrin act: inconclusive

How did CSc1ccccc1NS(=O)(=O)c1ccc2c(c1)OCCO2 do in these assays?
DRD3 antagonist: -85.2*; MBNL1 CUG block: -2.8%; PTHR1 ag: -18.8%; DRD3 agonist: -0.5; a7 integrin act: -6.2%; CBFb RUNX1 block: 7.4%

What do the screens show for `Cc1ccc(-n2c(SCC(=O)Nc3cccc(S(N)(=O)=O)c3)nc3ccccc32)cc1`?
DRD3 antagonist: 51.7; MBNL1 CUG block: -14.4%; PTHR1 ag: -95.8%; DRD3 agonist: 44.4*; a7 integrin act: -36.3%; CBFb RUNX1 block: 10.2%

What do the screens show for `Nc1ncnc2c1ncn2[C@@H]1O[C@H](CNC(=O)[C@H](N)Cc2cscn2)[C@@H](O)[C@H]1O`?
DRD3 antagonist: -83.8*; PTHR1 ag: 13.4%; DRD3 agonist: -1.7; a7 integrin act: 15.0%

How did O=C(NC(c1cccnc1)c1ccc2c(c1)OCO2)C1CCN(CCOc2ccc(Cl)cc2Cl)CC1 (stereo not drawn) do in these assays?
DRD3 antagonist: -68.8*; PTHR1 ag: -39.7%; DRD3 agonist: -13.8

What do the screens show for `CC(=O)Oc1ccc(C2(c3ccc(OC(C)=O)cc3)Oc3ccccc3NC2=O)cc1`?
DRD3 agonist: 11.3

What do the screens show for `CCN(CC)CC(C)(C)C(=O)/C=C/c1ccc(/C=C/C(=O)C(C)(C)CN(CC)CC)cc1`?
DRD3 antagonist: -64.5*; PTHR1 ag: -28.8%; DRD3 agonist: -13.6; a7 integrin act: -53.3%

How did COc1ccccc1C(=O)NCc1nc2cccnc2n1Cc1ccc(F)cc1 do in these assays?
PTHR1 ag: inactive; DRD3 agonist: -9.3

Results for O=C(c1noc2c1CCCCC2)N1CCN(c2cccc(C(F)(F)F)c2)CC1 ?
PTHR1 ag: -67.1%; DRD3 agonist: 52.1*

What do the screens show for `CCCC(=O)Nc1ccc(NC(=O)CCc2ccccc2)cn1`?
DRD3 antagonist: -56.0*; MBNL1 CUG block: 6.8%; PTHR1 ag: -5.6%[57.5 µM]; DRD3 agonist: 5.7; a7 integrin act: -51.6%; CBFb RUNX1 block: 6.0%

How did COC(CN(C(=O)CCl)C(C(=O)NC1CCCCC1)c1ccc(C)cc1)OC (stereo not drawn) do in these assays?
DRD3 antagonist: -2.2; MBNL1 CUG block: -8.5%; PTHR1 ag: -9.9%; DRD3 agonist: 2.4; a7 integrin act: -55.4%; CBFb RUNX1 block: -5.0%

How did O[C@H]1CN(CC2CCCCC2)[C@@H](c2ccc(Cl)cc2)C[C@@H]1n1cc(-c2ccc(F)cc2)nn1 do in these assays?
DRD3 antagonist: 0.0; PTHR1 ag: -61.5%; DRD3 agonist: -7.5; a7 integrin act: 10.4%

Results for Cc1ccccc1-c1nnc(CN2CCN(C(=O)c3ccco3)CC2)o1 ?
DRD3 antagonist: 0.8; MBNL1 CUG block: -7.0%; PTHR1 ag: -18.9%; DRD3 agonist: 19.5; a7 integrin act: 17.5%
